Screens deposited in PubChem BioAssay by National Center for Advancing Translational Sciences (NCATS).
Pf Dd2 growth: blocks in vitro growth of P. falciparum Dd2. P. falciparum Dd2 growth, SYBR Green, 72 h. Potency, µM (series often up to 28.9 µM), actives largely listed as inhibitors. 4.3% of 120,000 active. AID 1347417; active = well fitted inhibition curve with a large enough effect; note: nearly all actives have a fitted effect of over 65% in size
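Readout: SYBR Green fluorescence, 485 nm excitation, 535 nm emission, after ~16 h lysis at 37C. Before that, Dd2-infected red cells (2.5% hematocrit) grew 72 h with compound, 29 uM top final concentration.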
A number is an active result; n = inactive. Shown is part of a subset that was picked to be rich in hits.

SMILES	Pf Dd2 growth
N#Cc1cccc(CN2C[C@H](O)C[C@H]2c2nc(-c3ccc4c(c3)OCO4)no2)c1	n
Cc1sc2ccn(C)c(=O)c2c1C(=O)NC1CCN(Cc2ccccc2)CC1	n
CCCSc1nnc2n(-c3ccc(OC)cc3)c(=O)c3c4c(sc3n12)COC(C(C)C)C4 (stereo not given)	10µM
COCCN1Cc2nc(OCc3cccnc3)ccc2OCC1=O	n
O=C(NC1CCCCC1)N1C[C@@H]2C[C@H](C1)c1ccc(C3CCCCC3)c(=O)n1C2	n
COC(=O)c1c(NC(=O)c2ccc(S(=O)(=O)N3CCC(C)CC3)cc2)sc2c1CCN(C)C2	n
CCOc1ccc(C2Cn3nnc(-c4nc(C(C)(C)C)no4)c3CO2)cc1 (stereo not given)	n
O=C(NCc1ccncc1)C1CN(Cc2cccc(Br)c2)CC12CCOCC2 (stereo not given)	3.5µM
CN1C(=O)C(CC(=O)N2CCNCC2)(Cc2ccccc2)c2ccccc21 (stereo not given)	n
CC(=O)N1CCC(N2CCOC[C@H]2c2ncc(-c3ccc(S(C)(=O)=O)cc3)[nH]2)CC1	n
O=C(NC1CCCC1)c1ccc(CSc2nc3cccnc3n2Cc2cccc(F)c2)cc1	n
Cc1ccc(NC(=O)Cn2cccc2-c2nc(-c3ccc(F)cc3)no2)cc1F	n
O=C(Cn1ccn2nc3c(c2c1=O)CCCCC3)Nc1ccc2c(c1)OCCO2	n
CN(C)c1ccc(NC(=O)CCSc2nc(-c3ccco3)cc(C(F)(F)F)n2)cc1	11µM
Cc1ccc(CN2CCC3(CCNCC3)C2)c(Cl)c1Cl	13µM
COC[C@@H]1[C@H](NC(=O)c2cc(S(N)(=O)=O)ccc2OC)[C@@H]2CCO[C@H]12	n
CCCN1C(=O)c2[nH]nc(-c3ccccc3O)c2C1c1ccc(OCc2ccccc2)c(OCC)c1 (stereo not given)	11µM
Cc1cn2nc(C(=O)N3CCN(c4ccccc4)CC3)cc2c(N2CCCC2)n1	n
Cc1ccc(CNc2ncncc2-c2nc(-c3ccccc3)no2)cc1	n
COc1cc(F)ccc1-c1ccc2c(n1)c(=O)ncn2Cc1ccccc1	n
COc1ccc(-c2nc3ccccc3n3c(-c4cccc(C)c4)c4c(=O)n(C)c(=O)n(C)c4c23)cc1OC	11.2µM
O=C(c1ccsc1)N1CCC2(CC1)NC(=O)N(Cc1cccc(Cl)c1)C2=O	n
COc1cc(C)c2c(c1C)C[C@H](C(C)C(=O)NCc1cccs1)CC2 (stereo not given in full)	11µM
COc1ccc(-c2noc(-c3cccn3CC(=O)Nc3ccc(F)cc3)n2)cc1F	3.2µM
COC1CCOC2(CCN(C(=O)Nc3cccc(C)c3)CC2)C1 (stereo not given)	n
SMILES	Pf Dd2 growth
Cc1nn(CCNC(=O)Cn2cc(C)c(=O)[nH]c2=O)c(C)c1Cl	n
COCCn1ncc(N2CCC(C(=O)NCC(C)C)C2)cc1=O (stereo not given)	n
O=C1CC(c2noc(-c3ccc4c(c3)OCO4)n2)CN1c1ccc(F)c(Cl)c1 (stereo not given)	n
NC(=O)[C@H](CC1CCCCC1)NC(=O)[C@@H]1CN(C(=O)c2cccnc2)CCN1C(=O)C1CCNCC1	n
COc1ccc(CC(=O)N2CCC3(C2)C(=O)N(CCc2ccccc2)c2ccccc23)cc1 (stereo not given)	n
CC(C)CNC(=O)C1COC2(CCCCC2)N1C(=O)c1cccc(Cl)c1 (stereo not given)	n
O=S(=O)(c1ccccc1)c1nnn2c1nc(N1CCOCC1)c1ccccc12	n
O=C(Nc1ccc(F)cc1F)N1CC(c2nnc(-c3ccncc3)o2)C2(CCOCC2)C1 (stereo not given)	n
CC(C)c1cnc(C2CCCN(C(=O)OC(C)(C)C)C2)[nH]1 (stereo not given)	11µM
CC(C)c1nc2c(c(-c3ccc(Cl)cc3)n1)CCN(Cc1cccnc1)CC2	11µM
Cc1nc(N)nc(C)c1CC(=O)N1CC[C@@H](NC(=O)c2cccnc2)[C@H](O)C1	n
COCCNc1ncc(-c2ccc(OC)c(OC)c2)c2c1OCC2	n
Cc1cc(CN2CCCC23CCN(c2nc4ccccc4o2)CC3)on1	n
CC1=NN(CC(=O)N2CCN(Cc3ncc[nH]3)CC(C(=O)O)C2)CC1 (stereo not given)	n
CC1=C[C@@H](CNC(=O)c2cncnc2)[C@H](C(C)C)C[C@H]1CC(=O)N(C)Cc1ccccc1	n
COc1ccc(OC)c(NC(=O)Cn2cccc2-c2nc(-c3ccc(OC)c(F)c3)no2)c1	n
CCc1ccc(Oc2nc3c(C)cccn3c(=O)c2/C=C(\C#N)c2nc3ccccc3s2)cc1	n
CC(C)C[C@@H]1N[C@H](C(=O)NCc2ccc(C(F)(F)F)cc2)Cc2c[nH]c3cccc1c23	n
COC(=O)c1ccc(Cn2c(SCc3ccccc3)nc3ccncc32)cc1	n
Cn1c(C(=O)NC2CCN(Cc3ccccc3)CC2)cc2c1CCN(Cc1ccccc1)C2	n
COc1ccc(C(=O)N2CCOCC3(CN(Cc4cc(F)cc(F)c4)C3)C2)c(OC)n1	n
